# The campaign covered roughly 290,000 compounds. About 27,000 (9.3%) were called active. Rule as the data show it: active = inhibition mostly above about 28% (no sharp cut-off); inactive = mostly below about 43%. This excerpt belongs to a sample that is enriched for actives.
# Test: A qHTS for Small Molecule Inhibitors of Shiga Toxin; also: 0% is about no effect
# Details: Vero cells, Shiga toxin protein synthesis inhibition reporter; at 38.7 µM, active compounds read high
row,Compound,inhibition
1,COc1ccccc1N1CCN(C(=O)CSc2ncnc3c2cnn3-c2ccc(C)c(C)c2)CC1,66.7% (active)
2,Cc1cc(=O)[nH]c(N/N=C/c2c(C)nn(-c3ccccc3Cl)c2Cl)n1,47% (inactive)
3,COc1ccc(C2CC(c3cccs3)=Nc3ccccc3S2)cc1OC (configuration not stated),41.1% (active)
4,Cc1cccc(OCC(=O)Nc2ccc(NC(=O)c3ccco3)c(C)c2)c1,-4.8% (inactive)
5,CC(NCCc1ccc(S(N)(=O)=O)cc1)C(=O)NCc1ccccc1 (configuration not stated),45.3% (inactive)
6,c1ccc(-c2cn3cccnc3n2)cc1,58.5% (active)
7,Fc1cc(F)c2nc(N3CCOCC3)sc2c1,87.4% (active)
8,Cc1ccc(CC2CC(=O)N(c3ccc4c(c3)OCCO4)C2=O)cc1 (configuration not stated),51.2% (inactive)
9,Cc1nc(N)sc1N=Nc1c(C)n(C)n(-c2ccccc2)c1=O,2.84% (inactive)
10,O=C(/C=C/c1ccc(F)cc1)NCCNC(=O)/C=C/c1ccc(F)cc1,-7.35% (inactive)
11,FC(F)(F)c1ccnc(Oc2ccc(C3=NCCS3)cc2)c1,64.7% (active)
12,Cc1ccc2nc(-c3ccccn3)cc(C(=O)Nc3ccc4c(c3)OCO4)c2c1,-7.35% (inactive)
13,COc1cccc(CNC(=O)COc2cc(O)c3c(c2)OC(C)(C)CC3=O)c1,7.09% (inactive)
14,O=C(Cn1nc(C(F)(F)F)c2c1CCC2)NCc1ccc(F)cc1,-2.3% (inactive)
15,Cc1cccc(C)c1NC(=O)CS(=O)CC(=O)N1CCN(c2ccccc2)CC1 (configuration not stated),-9.06% (inactive)
16,Cc1nc2cc(C(F)(F)F)ccc2n1CCNc1nc(-c2cc(Cl)c(N)c(Cl)c2)cs1,-1.88% (inactive)
17,O=C(c1ccc(F)cc1)N1CCCC(c2nc(-c3cccs3)no2)C1 (configuration not stated),16.4% (inactive)
18,Cc1cc(Br)ccc1NC(=O)c1sc2ncn(CC(=O)N3CCN(c4ccccn4)CC3)c(=O)c2c1C,-6.73% (inactive)
19,Cc1ccnc(NC(=O)c2ccoc2C)c1,62.3% (active)
20,CC(C)=N/N=C1/NC(=O)C(Cc2ccccc2)S1 (configuration not stated),-7.41% (inactive)
21,CC(C)(C)N(Cc1ccccc1)C(=O)c1ccncc1,-5.35% (inactive)
22,COc1ccc(OC(C)C(=O)NCCc2nc3ccccc3[nH]2)cc1 (configuration not stated),-1.88% (inactive)
23,Oc1ccc(/C=N/Nc2ccc(C(F)(F)F)cn2)cc1O,108% (active)
24,CCC(=O)N1CCc2cc(S(=O)(=O)CCC(=O)N3CCN(c4ccccc4F)CC3)ccc21,0.463% (inactive)
25,O=C1c2cccc3cccc(c23)C(=O)N1c1cccc(O)c1,-6.01% (inactive)

row,Compound,inhibition
1,O=C1COc2ccc(S(=O)(=O)Nc3ccc(OC(F)(F)F)cc3)cc2N1,-4.37% (inactive)
2,Cc1c(CN2CCCC(C(=O)c3cccc(Cl)c3)C2)c(=O)n(-c2ccccc2)n1C (configuration not stated),-7.01% (inactive)
3,O=C(Nc1cccc(NC(=O)c2cccc(F)c2)c1)c1ccccc1,21.2% (inactive)
4,Cc1cc(NC(=O)Nc2c[nH]c(=O)[nH]c2=O)ccc1Br,-3.83% (inactive)
5,O=C(CCNC(=O)C1CCN(S(=O)(=O)c2ccccc2)CC1)NC1CC1,-1.38% (inactive)
6,COc1ccc(Br)cc1C(=O)NC(=S)Nc1cc(-c2nc3ccccc3[nH]2)ccc1C,0% (active)
7,O=C(COC(=O)c1ccc(N2CCCC2=O)cc1)c1ccc(OC(F)F)cc1,-2.32% (inactive)
8,COc1ccc(N2CCN(C(=O)C3CCN(C(=O)c4ccccc4Cl)CC3)CC2)cc1,26.7% (inactive)
9,CC(/C=N/NC(=O)c1ccncc1)=C\c1ccco1,27% (inactive)
10,COc1ccc(CNc2ccc3c(c2)CCC3)cc1OC,37.9% (inactive)
11,CC(Oc1ccc(F)cc1)C(=O)N1CCN(c2ncccn2)CC1 (configuration not stated),-12.5% (inactive)
12,COCCn1cnc2c1c(=O)n(Cc1ccc(Br)cc1)c(=O)n2Cc1ccccc1,15.6% (inactive)
13,Cc1ccn(-c2cccc(-n3ccc(C)n3)n2)n1,132% (active)
14,O=C(O)C1CCCN1C1=NS(=O)(=O)c2ccccc21 (configuration not stated),-13.3% (inactive)
15,O=C1C[C@@H](c2ccc3ccccc3c2)N1S(=O)(=O)c1ccccc1[N+](=O)[O-],-7.61% (inactive)
16,Cc1ccc(NC(=O)/C(=C\c2ccccc2)NC(=O)c2ccco2)cc1,15.6% (inactive)
17,Cc1ccc2oc(C(=O)N3CCN(C)C[C@@H]3C(C)C)c(C)c2c1,42.3% (active)
18,CC(C)C(=O)Nc1ccc(C(=O)NNC(=O)c2cccs2)cc1,28.6% (inactive)
19,Nc1ccn(C2CC(O)C(CO)O2)c(=O)n1 (configuration not stated),-2.7% (inactive)
20,O=C(C[C@H]1C(=O)N(c2ccc(F)c(F)c2)C[C@@H]1Cc1ccccc1)Nc1ccccc1,-3.22% (inactive)
21,Cc1ccc2nc3c(cc(C(=O)NCCc4ccccc4)c(=N)n3CC3CCCO3)c(=O)n2c1 (configuration not stated),-3.67% (inactive)
22,C#CCSc1nnc(-c2sc3ccccc3c2Cl)o1,89.1% (active)
23,CCS(=O)(=O)Nc1ccc(C2=NN(C(C)=O)C(c3cccs3)C2)cc1 (configuration not stated),12.4% (inactive)
24,CN(C)/C=C(/C(=O)c1ccc(F)cc1)S(=O)(=O)c1ccc(F)cc1,58.3% (inactive)
25,CN1CCN(Cc2ccc(OC(F)(F)F)cc2)CC1,-16.1% (inactive)

row,Compound,inhibition
1,O=C(O)c1cc([N+](=O)[O-])c(Nc2cccc3ccccc23)c([N+](=O)[O-])c1,1.25% (inactive)
2,CCOCCCN1C(=O)C2C(C(=O)Nc3ccc(OCC)cc3)C3C=CC2(O3)C1C(=O)NC1CCCCC1 (configuration not stated),-6.78% (inactive)
3,CCc1cccc(NC(=O)CCNS(=O)(=O)c2cccc3nonc23)c1,-3.23% (inactive)
4,O=C(Nc1nnc(SCc2c(Cl)cccc2Cl)s1)C1CCCO1 (configuration not stated),86.4% (inactive)
5,COc1ccc(/C=C/c2c(-c3cccc(C)c3)oc3ccc(-c4ccc5c(c4)OCO5)cc23)cc1,-4.7% (inactive)
6,O=C(NCCCNC(=O)c1ccccc1Cl)c1cnccn1,-8.38% (inactive)
7,Cc1cc(C)c2nc3nc(C)cc(C)c3c(N)c2c1,32.6% (active)
8,CCOc1ccc2cc(C#N)c(SCC(=O)OC)nc2c1,135% (active)
9,Cc1nc(N2CCCCC2)sc1C=O,17.8% (inactive)
10,Cc1ccc2[nH]c3c(=O)n(CC(=O)NCCc4ccc(Cl)cc4)ncc3c2c1,21.6% (inactive)
11,CC(C)c1nnc(NC(=O)COC(=O)/C=C/c2ccc([N+](=O)[O-])cc2)s1,-13.2% (inactive)
12,COc1ccc(Cc2nnnn2CC(=O)O)cc1,18.4% (inactive)
13,Cc1ccc(-c2nc(-c3ccncc3)no2)c(C)c1,80.3% (active)
14,CCN(CC)CCCNC(=O)c1cc(-c2cccc(Cl)c2)on1,-7.26% (inactive)
15,O=C(NCc1ccco1)C1(c2ccc(Cl)cc2)CCCC1,-3.65% (inactive)
16,CCOC(=O)c1ccc(NC2Nc3cc(C)nn3S2)cc1 (configuration not stated),37.2% (inactive)
17,CC(C)NC(=O)C(c1ccc(F)cc1)N(C(=O)CCC(=O)Nc1ccccn1)c1ccccc1F (configuration not stated),-8.5% (inactive)
18,O=S(=O)(NC1CC1)c1ccc(F)c(F)c1,20.3% (inactive)
19,CCCCCC1CC(COc2ccccc2)OC1=O (configuration not stated),-10.6% (inactive)
20,COc1ccc(C2CC(c3ccccc3)=NN2C(=O)c2ccc(Cl)c([N+](=O)[O-])c2)cc1 (configuration not stated),-3.59% (inactive)
21,Cn1c(CC(=O)Nc2ccccc2)nnc1SCC(=O)c1ccccc1,0.707% (inactive)
22,COc1cc(-c2noc(C3CCCN(S(=O)(=O)c4cccc(Cl)c4)C3)n2)cc(OC)c1OC (configuration not stated),-8.14% (inactive)
23,COc1ccc(C2=Nn3c(nnc3-c3ccccc3O)SC2)cc1,42.8% (active)
24,Cc1ccc2c(c1)N(CC(=O)NCCc1ccc(Cl)cc1)C(=O)c1cccnc1O2,4.91% (inactive)
25,CN1CCN(CCCCOc2cccc3ccccc23)CC1,29.7% (inactive)

row,Compound,inhibition
1,Cc1cccc(NC(=O)CSCC(=O)Nc2nnc(C3CC3)s2)c1,14.9% (inactive)
2,CC(NC(=O)Nc1ccc2c(c1)OCO2)c1ccncc1 (configuration not stated),19.2% (inactive)
3,Cn1ncc(Br)c1C(=O)NCc1cccs1,20.7% (inactive)
4,O=C(NNC(=S)Nc1ccc(Br)cc1Cl)c1ccco1,59.2% (active)
5,CN(Cc1ccccc1)C(=O)c1ccc(COc2ccccc2)cc1,12.4% (inactive)
6,O=C(O)CCCn1c(=O)c2cccn2c2ccc(F)cc21,-8.92% (inactive)
7,Cc1[nH]n(-c2ccccc2)c(=O)c1/C=N/NC(=O)c1ccoc1C,125% (active)
8,COCC(=O)Nc1c(C(=O)N2CCCC2)oc2ccccc12,3.56% (inactive)
9,O=C(Nc1nnc(Cc2ccccc2)s1)c1cnccn1,-3.24% (inactive)
10,CN(Cc1nc2ccc(F)cc2[nH]1)Cc1nc(CC2CC2)no1,48% (active)
11,Cc1ccc(C(=O)NC2CCN(C(=O)Nc3ccc(F)cc3)CC2)cc1,-7.26% (inactive)
12,CC(C)(C)c1ccc(/C=C/C(=O)Nc2ncccn2)cc1,-4.53% (active)
13,CC(=O)Nc1ccc(NC(=O)C2CCCN(S(=O)(=O)c3ccc(Cl)cc3)C2)cc1 (configuration not stated),-4.09% (inactive)
14,COc1ccc(NC(=O)CCNC(=O)Cn2cnc3sc4c(c3c2=O)CCCC4)cc1OC,7.2% (inactive)
15,CCC(=O)N(CCc1ccccc1)Cc1cc2cc(C)ccc2[nH]c1=O,-0.364% (inactive)
16,COc1ccc(C)cc1NC(=O)NCCCCc1ccccc1,14.6% (inactive)
17,CC1CCN(CC(=O)c2c[nH]c3ccccc23)CC1,15.1% (inactive)
18,O=S(=O)(Oc1ccccc1C(=S)N1CCOCC1)c1ccc(Cl)cc1,-36.2% (inactive)
19,COC(=O)c1ccc(OC(=O)c2nn(C)cc2Cl)c(OC)c1,8.13% (inactive)
20,Cc1cccc(C(=O)NNC(=O)CSc2nnc(C(C)C)n2C)c1,-2.77% (inactive)
21,COc1ccc2c(C)cc3nnnn3c2c1,-4.48% (inactive)
22,O=C(c1ccco1)N1CCN(C(=O)c2ccc(COc3ccc(F)cc3)o2)CC1,2.42% (inactive)
